Compounds without any hit were thinned out: in the full panel of roughly 83,000, 20% have a hit.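 The endpoint reported here, percent growth, reads 100 for growth as untreated, 0 for no net growth and -100 for all cells dead.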
Tests used:
Test in all cases: NCI-60 one-dose screen, 48 h (100 = growth as untreated, 0 = no growth, -100 = all killed)
Conditions in all cases: 10 µM; active = growth percent below 10; inactive = the rest
NCI-H23 lung = test system: NCI-H23 lung
NCI-H226 lung = test system: NCI-H226 lung
NCI-H322M lung = test system: NCI-H322M lung
NCI-H460 lung = test system: NCI-H460 lung
NCI-H522 lung = test system: NCI-H522 lung
A549/ATCC NSCLC = test system: A549/ATCC NSCLC
786-0 renal = test system: 786-0 renal
COLO 205 colon = test system: COLO 205 colon
DU-145 prostate = test system: DU-145 prostate
K-562 leukemia = test system: K-562 leukemia
MALME-3M melanoma = test system: MALME-3M melanoma
MDA-MB-231 breast = test system: MDA-MB-231 breast
RXF 393 renal = test system: RXF 393 renal
SF-268 CNS = test system: SF-268 CNS
SF-295 CNS = test system: SF-295 CNS
SF-539 CNS = test system: SF-539 CNS
UACC-257 melanoma = test system: UACC-257 melanoma
M14 melanoma = test system: M14 melanoma
HOP-62 NSCLC = test system: HOP-62 NSCLC
HOP-92 NSCLC = test system: HOP-92 NSCLC

Measured: growth

COC(=O)Nc1cccc(Cl)c1OC
inactive: NCI-H23 lung 107% | NCI-H226 lung 96.5% | NCI-H322M lung 107% | NCI-H460 lung 38.2% | NCI-H522 lung 92.7% | A549/ATCC NSCLC 106% | 786-0 renal 104% | COLO 205 colon 127% | DU-145 prostate 114% | K-562 leukemia 113% | MALME-3M melanoma 106% | MDA-MB-231 breast 124% | RXF 393 renal 90% | SF-268 CNS 107% | SF-295 CNS 81.8% | SF-539 CNS 98.2% | UACC-257 melanoma 103% | M14 melanoma 110%

Cc1ccc(C(=O)NC2c3ccccc3Oc3ccccc32)cc1
inactive: NCI-H23 lung 70.4% | NCI-H226 lung 79% | HOP-62 NSCLC 32.2% | NCI-H460 lung 59.8% | HOP-92 NSCLC 62.1% | NCI-H522 lung 41.2% | A549/ATCC NSCLC 48.9% | 786-0 renal 25.7% | COLO 205 colon 73.6% | DU-145 prostate 88.2% | K-562 leukemia 14.3% | MALME-3M melanoma 53.2% | MDA-MB-231 breast 58.4% | RXF 393 renal 74.9% | SF-268 CNS 64.1% | SF-295 CNS 24.8% | SF-539 CNS 61.3% | UACC-257 melanoma 57.7% | M14 melanoma 36%

CSC(=N\N=C\c1ccc(N(C)C)cc1)/N=C/N(C)C
inactive: NCI-H23 lung 112% | NCI-H226 lung 90% | NCI-H322M lung 102% | NCI-H460 lung 95.4% | NCI-H522 lung 107% | A549/ATCC NSCLC 103% | 786-0 renal 103% | COLO 205 colon 110% | DU-145 prostate 117% | K-562 leukemia 111% | MALME-3M melanoma 104% | MDA-MB-231 breast 106% | RXF 393 renal 95.1% | SF-268 CNS 111% | SF-295 CNS 84.6% | SF-539 CNS 96% | UACC-257 melanoma 100% | M14 melanoma 104%

Cc1cccc(CO)c1
inactive: NCI-H23 lung 94.5% | NCI-H226 lung 99% | NCI-H322M lung 102% | NCI-H460 lung 105% | NCI-H522 lung 105% | A549/ATCC NSCLC 102% | 786-0 renal 104% | COLO 205 colon 105% | DU-145 prostate 98.1% | K-562 leukemia 97.7% | MALME-3M melanoma 104% | MDA-MB-231 breast 104% | RXF 393 renal 121% | SF-268 CNS 95.4% | SF-295 CNS 100% | SF-539 CNS 108% | UACC-257 melanoma 99.9% | M14 melanoma 108%

Cc1cc(Cc2cc(C)c(N)cc2N)c(N)cc1N
inactive: NCI-H23 lung 86.6% | NCI-H226 lung 81.7% | HOP-62 NSCLC 88.1% | NCI-H460 lung 101% | HOP-92 NSCLC 91.4% | NCI-H522 lung 89.4% | A549/ATCC NSCLC 85.2% | 786-0 renal 104% | COLO 205 colon 92.8% | DU-145 prostate 105% | K-562 leukemia 101% | MALME-3M melanoma 95.2% | MDA-MB-231 breast 83.9% | RXF 393 renal 103% | SF-268 CNS 90.9% | SF-295 CNS 104% | SF-539 CNS 103% | UACC-257 melanoma 85.3% | M14 melanoma 101%

O=C(O)/C=C/c1ccc2c(c1)CCC2
inactive: NCI-H23 lung 113% | NCI-H226 lung 105% | HOP-62 NSCLC 94.6% | NCI-H460 lung 103% | A549/ATCC NSCLC 106% | 786-0 renal 101% | COLO 205 colon 105% | DU-145 prostate 118% | K-562 leukemia 86.9% | MALME-3M melanoma 121% | MDA-MB-231 breast 118% | RXF 393 renal 106% | SF-268 CNS 116% | SF-295 CNS 98.9% | SF-539 CNS 106% | UACC-257 melanoma 97.8% | M14 melanoma 106%

Clc1ccc(-c2nnc(-c3cccc4ccccc34)o2)cc1
inactive: NCI-H23 lung 83.6% | NCI-H226 lung 87.6% | NCI-H322M lung 112% | NCI-H460 lung 96.4% | NCI-H522 lung 83.5% | 786-0 renal 110% | COLO 205 colon 101% | DU-145 prostate 114% | K-562 leukemia 104% | MALME-3M melanoma 99.8% | RXF 393 renal 102% | SF-268 CNS 103% | SF-295 CNS 110% | SF-539 CNS 94.8% | UACC-257 melanoma 78% | M14 melanoma 103%

N/N=C(/Cc1ccccc1)NNC(N)=S
inactive: NCI-H23 lung 99% | NCI-H226 lung 108% | NCI-H322M lung 82.7% | NCI-H460 lung 103% | NCI-H522 lung 72.4% | A549/ATCC NSCLC 74.4% | 786-0 renal 111% | DU-145 prostate 106% | K-562 leukemia 103% | MALME-3M melanoma 95.4% | MDA-MB-231 breast 111% | RXF 393 renal 112% | SF-268 CNS 97.4% | SF-295 CNS 105% | SF-539 CNS 98.5% | UACC-257 melanoma 92.3% | M14 melanoma 93.5%

C[N+](C)=c1ccc2nc3c(cc(Nc4ccccc4)c4ccccc43)oc-2c1
inactive: NCI-H23 lung 31.6% | NCI-H226 lung 44.4% | HOP-62 NSCLC 67.6% | NCI-H460 lung 65% | HOP-92 NSCLC 79.5% | NCI-H522 lung 42.3% | A549/ATCC NSCLC 64.4% | 786-0 renal 72.8% | DU-145 prostate 55.4% | K-562 leukemia 38.5% | MALME-3M melanoma 28.2% | MDA-MB-231 breast 47% | RXF 393 renal 69.2% | SF-268 CNS 80.3% | SF-295 CNS 59.5% | SF-539 CNS 74.3% | UACC-257 melanoma 38.6% | M14 melanoma 33.9%
